Measured values reported in PubChem BioAssay (NCATS).
Results filed as inconclusive are left out. Entries that show only a call come without a potency. Unmarked numbers belong to inactive results. Active and inactive are the calls of the source. Calls follow the shape of the dose curve; as a rule, active = well fitted cell-killing curve with a large enough effect; inconclusive = small, poorly fitted or top-dose-only effect, or effect the other way; inactive = flat fitted curve, though single readings scatter. Where a SMILES comes first, the peptide text is derived from it. The star is where a group is joined. AFC = O=c1cc(C(F)(F)F)c2ccc(N*)cc2o1

Legend:
Assay in all cases: Primary qHTS to identify gynecologic anti-cancer compounds using libraries of approved drugs and bioactive compounds (AID 1345084); also: nearly all actives have a fitted effect of over 55% in size
Details in all cases: Gynecologic cancer cell panel viability, ATPlite luminescence, 48 h; series mostly up to 57.5 µM
[1] = tested on: OV90
Method in brief: (§1)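 In this quantitative HTS, cell killing is estimated from loss of ATP-dependent luciferase light. Cells see five compound concentrations over a 48 h exposure.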

[2] = tested on: PA-1
Method in brief: as §1

[3] = tested on: SKOV3
Method in brief: as §1

[4] = tested on: Tov-21-G
Method in brief: as §1

[5] = tested on: Tov112D
Method in brief: as §1
Potency is read from the fitted curve at half-maximal effect.

`CC12CC34C=CC(=O)C(C)(CCC(=O)O)C3C(CC1C4)O2` (centres undefined) was tested, and the Potency [1] was “inactive”, the Potency [2] was “inactive” and the Potency [3] was “inactive”. The Potency [4] was “inactive” and the Potency [5] was “inactive”.
For `CCC(CCO[C@@H]1O[C@H](CO[C@H]2OC[C@](O)(CO)[C@H]2O)[C@@H](O)[C@H](O)[C@H]1O)C(C)(C)O` (some centres undefined), the Potency [1] was “inactive”, the Potency [2] was “inactive” and the Potency [3] was “inactive”. For the same compound, the Potency [4] was “inactive” and the Potency [5] was “inactive”.
For `COc1cc(/C=C/C(=O)OC2CC(OC(C)=O)C(OC(C)=O)C3C2CCC2C(=O)OC(c4ccoc4)CC23C)ccc1O[C@@H]1O[C@H](CO)[C@@H](O)[C@H](O)[C@H]1O` (some centres undefined), the Potency [1] was “inactive”, the Potency [2] was “inactive” and the Potency [3] was “inactive”. The Potency [4] was “inactive” and the Potency [5] was “inactive”.
With `N#CC1C(=O)Nc2scc(-c3ccc(-c4ccccc4O)cc3)c2C1=O` (centres undefined) the Potency [1] was “inactive”, the Potency [2] was “inactive” and the Potency [3] was “inactive”. The Potency [4] was “inactive” and the Potency [5] was “inactive”.
For `C[C@@H]1C(=O)O[C@H]2[C@H]1CC[C@@]1(C)C(=O)C=C[C@](C)(O)[C@H]21`, the Potency [1] was “inactive”, the Potency [2] was “inactive” and the Potency [3] was “inactive”. The Potency [4] was “inactive” and the Potency [5] was “inactive”.
In the case of `C=C1[C@@H]2[C@H]3OC(=O)C(=C)[C@@H]3CC[C@@](C)(O)[C@@H]2C[C@@H]1O[C@@H]1O[C@H](CO)[C@@H](O)[C@H](O)[C@H]1O`, the Potency [1] is reported as “inactive”, the Potency [2] is reported as “inactive” and the Potency [3] is reported as “inactive”. The Potency [4] was “inactive” and the Potency [5] was “inactive”.
With `CCN(c1cc(C#CCN2CCOCC2)cc(C(=O)NCc2c(C)cc(C)[nH]c2=O)c1C)C1CCC(N(C)CCOC)CC1` (centres undefined) the Potency [1] was “inactive”, the Potency [2] was “inactive” and the Potency [3] was “inactive”. For the same compound, the Potency [4] was “inactive” and the Potency [5] was “inactive”.
In the case of `C[C@@H]1CC[C@]2(C)C(C[C@@H](O)[C@H](O)[C@]23CO3)[C@@]1(C)CCc1ccoc1` (some centres undefined), the Potency [1] is reported as “inactive”, the Potency [2] is reported as “inactive” and the Potency [3] is reported as “inactive”. For the same compound, the Potency [4] was “inactive” and the Potency [5] was “inactive”.
`CC(C)(C)c1cc(CN2CCN(CC(O)c3ccc(Cl)cc3)CC2)cc(C(C)(C)C)c1O` (centres undefined) was tested, and the Potency [1] was “inactive”, the Potency [2] was “inactive” and the Potency [3] was “inactive”. For the same compound, the Potency [4] was “inactive” and the Potency [5] was “inactive”.
In the case of `CC(=O)OC[C@@]12[C@H](O)C[C@@H](C)[C@]3(C[C@@H](c4ccoc4)OC3=O)[C@H]1C[C@H](O)C[C@]21CO1`, the Potency [1] is reported as “inactive”, the Potency [2] is reported as “inactive” and the Potency [3] is reported as “inactive”. For the same compound, the Potency [4] was “inactive” and the Potency [5] was “inactive”.
`Cc1c(CN(C)C(=O)/C=C/c2cnc3c(c2)CCC(=O)N3)oc2ccccc12` was tested, and the Potency [1] was “inactive”, the Potency [2] was “inactive” and the Potency [3] was “inactive”. The Potency [4] was “inactive” and the Potency [5] was “inactive”.
In the case of `CCOc1nc2cccc(C(=O)OCc3oc(=O)oc3C)c2n1Cc1ccc(-c2ccccc2-c2noc(O)n2)cc1`, the Potency [1] is reported as “inactive”, the Potency [2] is reported as “inactive” and the Potency [3] is reported as “inactive”. The Potency [4] was “inactive” and the Potency [5] was “inactive”.
In the case of `CCc1nc(C(N)=O)c(Nc2ccc(N3CCC(N4CCN(C)CC4)CC3)c(OC)c2)nc1NC1CCOCC1`, the Potency [1] is reported as “inactive”, the Potency [2] is reported as 2.24 µM (active) and the Potency [3] is reported as 1.12 µM (active).
With `CC(C)=CCCC1(C)Oc2cc3c(c4c2C2C(O4)C(C)(O)CCC21)CN(C(CCC(=O)O)C(=O)O)C3=O` (centres undefined) the Potency [1] was “inactive”, the Potency [2] was “inactive” and the Potency [3] was “inactive”. For the same compound, the Potency [4] was “inactive” and the Potency [5] was “inactive”.
For `COC1C=C([C@@H]2CC=C3[C@@]4(C)C(CC[C@]32C)[C@@]2(C)C=CC(=O)C(C)(C)C2C[C@H]4OC(C)=O)C(=O)O1` (some centres undefined), the Potency [1] was “inactive”, the Potency [2] was “inactive” and the Potency [3] was “inactive”. For the same compound, the Potency [4] was “inactive” and the Potency [5] was “inactive”.
`CC1(CCC(=O)O)C(=O)C=CC23CC4CC(OC4(C)C2O)C13` (centres undefined) was tested, and the Potency [1] was “inactive”, the Potency [2] was “inactive” and the Potency [3] was “inactive”. The Potency [4] was “inactive” and the Potency [5] was “inactive”.
For `OC[C@H]1O[C@@H](Oc2cc(O)cc(/C=C/c3ccc(O)cc3)c2)[C@H](O)[C@@H](O)[C@@H]1O`, the Potency [1] was “inactive”.
In the case of `C[C@@H]1O[C@@H](O[C@H]2[C@H](O[C@H]3CO[C@@H](O[C@H]4CC[C@@]5(C)C(CC[C@]6(C)C5CC[C@]57OC[C@@]8(CC[C@](C)(CO)CC85)[C@H](O)C[C@]76C)C4(C)C)[C@H](O[C@@H]4O[C@H](CO)[C@@H](O)[C@H](O)[C@H]4O)[C@H]3O)O[C@H](CO)[C@@H](O)[C@@H]2O)[C@H](O)[C@H](O)[C@H]1O` (some centres undefined), the activity change, negative = cytotoxicity [1] is reported as 0.0764% [at 11.6 µM], the activity change, negative = cytotoxicity [2] is reported as 4.72% [at 11.6 µM] and the activity change, negative = cytotoxicity [3] is reported as 20.5% [at 11.6 µM]. It also gave an activity change, negative = cytotoxicity [4] of -1.65% [at 11.6 µM] and an activity change, negative = cytotoxicity [5] of -8.07% [at 11.6 µM].
`COC(=O)C1(Cc2ccc(O)cc2)OC(=O)C(OC)=C1c1ccc(O)cc1` (centres undefined) was tested, and the Potency [1] was “inactive”, the Potency [2] was “inactive” and the Potency [3] was “inactive”. The Potency [4] was “inactive” and the Potency [5] was “inactive”.
With `CC(=O)N[C@@H](CC(C)C)C(=O)N[C@@H](CCC(=O)O)C(=O)N[C@@H](CCC(=O)O)C(=O)N[C@@H](CC(=O)O)C(=O)Nc1ccc2c(C(F)(F)F)cc(=O)oc2c1` (Ac-LEED-{AFC}) the Potency [1] was “inactive”, the Potency [2] was “inactive” and the Potency [3] was “inactive”. For the same compound, the Potency [4] was “inactive” and the Potency [5] was “inactive”.
